Sampled rows, rich in hits. Any-hit rate of the full collection: about 9%.
ALDH1A1 block: inhibitors of human aldehyde dehydrogenase 1A1; P00352; Purified ALDH1A1, NADH fluorescence, propionaldehyde substrate; Potency, µM (doses to about 75.3 µM), most hits filed as inhibitors; 220,000 compounds, 7.3% hits
Target sequence (P00352 whole entry, looked up): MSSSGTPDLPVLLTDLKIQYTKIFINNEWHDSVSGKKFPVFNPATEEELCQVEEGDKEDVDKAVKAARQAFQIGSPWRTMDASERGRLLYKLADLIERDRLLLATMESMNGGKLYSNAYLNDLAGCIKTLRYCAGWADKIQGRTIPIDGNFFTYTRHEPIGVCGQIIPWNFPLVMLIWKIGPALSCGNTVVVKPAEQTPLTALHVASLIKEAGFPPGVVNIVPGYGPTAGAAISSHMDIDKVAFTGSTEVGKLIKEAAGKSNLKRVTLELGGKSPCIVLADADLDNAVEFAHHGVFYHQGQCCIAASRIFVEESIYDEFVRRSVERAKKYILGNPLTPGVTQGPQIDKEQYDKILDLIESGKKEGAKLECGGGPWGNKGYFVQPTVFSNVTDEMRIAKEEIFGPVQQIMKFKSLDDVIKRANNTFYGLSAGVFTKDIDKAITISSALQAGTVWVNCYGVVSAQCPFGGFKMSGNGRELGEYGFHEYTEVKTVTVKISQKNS
HPGD block: blocks human HPGD enzyme activity | P15428 | purified HPGD, NADH fluorescence kinetic, PGE2 substrate | Potency, µM, hits mostly inhibitors | 150,000 compounds, 4.3% hits | AID 894
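NADH formation kinetics: reaction with 30 uM PGE2 and 1 mM NAD+ (final), 20 nM enzyme, Tris-HCl pH 8 with Tween 20, after 15 min compound preincubation at room temperature. Fluorescence change, last versus first of five reads.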
IMPase inh: membrane-permeable compound that blocks inositol monophosphatase | inhibition (IP1 accumulation), % at 46.1 µM | P97697 | 120,000 tested, under 10 active | CHO-M1 cells, IP1 accumulation, HTRF TR-FRET ratio; active = well fitted curve in the direction sought with a large enough effect in the signal ratio, not every such curve was filed as active; inconclusive = small, poorly fitted or top-dose-only effect, or a change in a side signal; inactive = no such curve, though single readings can be large or run the other way; the % refers to the signal ratio;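 also: cells stimulated with carbachol in lithium chloride buffer; higher means more IMPase inhibition seen as more IP1 and lower FRET ratio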
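In this qHTS, compounds (final up to 46 uM) act on CHO-M1 cells that are then activated through the M1 receptor with carbachol, in pH 7.4 buffer containing 50 mM LiCl, for 30 min. IP1 accumulation is quantified by the IP-One immunoassay.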
Large screens that a line does not name were inactive. Unless noted, calls follow the shape of the dose curve; as a rule, active = well fitted inhibition curve with a large enough effect (not every such curve was filed as active); inconclusive = small, poorly fitted or top-dose-only effect, or another doubt; inactive = no such curve, though single readings can be large or run the other way.

C#CCO	ALDH1A1 block 22µM (no result: IMPase inh)
CCCc1[nH][nH]c(=O)c1C(c1ccc(Cl)cc1)C(C#N)C#N (stereo not given)	ALDH1A1 block inconclusive, HPGD block 16µM
CCCc1[nH][nH]c(=O)c1C(c1ccccc1)C(C#N)C#N (stereo not given)	ALDH1A1 block 22µM, HPGD block inconclusive
COC[C@]12CN(C=O)C3C4C(OC)C1[C@@]3(C1CC3(O)C(OC)C(O)C4(OC(C)=O)C1C3OC(=O)c1ccccc1)[C@@H](OC)CC2O (stereo not given in full)	none (no result: IMPase inh)
CC1CCN(CC(=O)c2ccc3c(c2)OCCO3)CC1	ALDH1A1 block 7.9µM (no result: HPGD block, IMPase inh)
C[C@@]12Cc3cnc(-c4ccccc4)nc3C[C@@H]1CC[C@@H]1[C@H]3CC[C@@](C)(O)[C@]3(C)CC[C@@H]12	ALDH1A1 block inconclusive (no result: IMPase inh)
N#Cc1ccc(CN2CCCC3(CCN(C(=O)Oc4ccccc4)CC3)C2)cc1	ALDH1A1 block inconclusive (no result: IMPase inh)
O=C(Nc1cccc(F)c1)N1CC2(CCNCC2)C1	none (no result: IMPase inh)
N#CC(Cl)Cl	ALDH1A1 block 18µM (no result: IMPase inh)
CCCC1(CCC)C(=O)NC(=NCc2ccccc2)NC1=O	ALDH1A1 block inconclusive
CCC(C)n1c(O)c(C(c2ccccn2)c2c(O)n(C(C)CC)c(=S)[nH]c2=O)c(=O)[nH]c1=S (stereo not given)	ALDH1A1 block 7.1µM, HPGD block 32µM
O=c1[nH]c(=S)[nH]c(O)c1N=Nc1ccc(S(=O)(=O)N2CCc3ccccc32)cc1	ALDH1A1 block 6.3µM (no result: HPGD block, IMPase inh)
CN(C)c1nc(-c2ccccc2)[n+](C)s1	ALDH1A1 block inconclusive (no result: HPGD block)
CC(C)C#N	none (no result: IMPase inh)
CCOC(=O)c1c(-n2c(C)cc(C=C3C(=O)NC(=S)NC3=O)c2C)sc2c1CCCC2	ALDH1A1 block 7.9µM, HPGD block 3.5µM
CC(C)CN1CCCC2(CCN(C(=O)Oc3ccccc3)CC2)C1	none (no result: IMPase inh)
C[C@H](CN(C)C)C(C#N)(c1ccccc1)c1ccccc1	none (no result: IMPase inh)
Cc1cc(/C=C2/C(=O)NC(=O)N(c3ccc(Br)cc3)C2=O)c(C)n1C	none (no result: HPGD block, IMPase inh)
CC(=O)N1CC2CC(C1)c1cccc(=O)n1C2 (stereo not given)	none
O=C1Nc2ccccc2C2(CCN(CCc3ccc(C(F)(F)F)cc3)CC2)O1	none (no result: IMPase inh)
Cn1c(O)c(C(c2ccccn2)c2c(O)n(C)c(=S)n(C)c2=O)c(=O)n(C)c1=S	ALDH1A1 block inconclusive
CC1CCCN(CC(=O)c2ccc(Cl)c(Cl)c2)C1 (stereo not given)	ALDH1A1 block 2µM (no result: HPGD block, IMPase inh)
CCC(Cl)[N+](=O)[O-] (stereo not given)	ALDH1A1 block inconclusive (no result: IMPase inh)
Oc1ccc(/C=N/NP(=S)(c2ccccc2)c2ccccc2)cc1O	none
Cc1ccc(N/N=C/c2c(O)n(-c3ccccc3)c(=O)[nH]c2=O)cc1	ALDH1A1 block 11µM (no result: HPGD block, IMPase inh)
Clc1nc(Cl)nc(Nc2ccccc2Cl)n1	none (no result: IMPase inh)
S=C=NCc1ccccc1	ALDH1A1 block 2.8µM, HPGD block inconclusive (no result: IMPase inh)
O=c1[nH]c(O)c(C=Nc2ccccc2[N+](=O)[O-])c(=O)[nH]1	none (no result: HPGD block, IMPase inh)
NC1=NC([S][Hg][c]2ccc(N)cc2)c2ncn([C@@H]3O[C@H](CO)[C@@H](O)[C@@H]3O)c2N1 (stereo not given in full)	ALDH1A1 block 0.1µM, HPGD block 0.05µM (no result: IMPase inh)
Fc1ccc2c(c1)nnn2C1CCN(Cc2c(Cl)cccc2Cl)CC1	none
Cc1ccc(-n2c(O)c(C=NCCN(C)C)c(=O)[nH]c2=O)cc1	none (no result: IMPase inh)
O=c1c2ccccc2nc(SCC2CCCCO2)n1-c1ccccc1 (stereo not given)	ALDH1A1 block 18µM (no result: IMPase inh)
CN(C)C(=O)Cl	ALDH1A1 block inconclusive (no result: IMPase inh)
CS(=O)(=O)N1CCC2(CCCN(Cc3ccncc3)C2)CC1	none (no result: IMPase inh)
NC(=S)c1cn(C2OC(CO)C(O)C2O)c2ncnc(N)c12 (stereo not given)	ALDH1A1 block 7.9µM (no result: HPGD block, IMPase inh)
CN1[C@@H]2CC[C@H]1CC(O[C@@H](c1ccccc1)c1ccccc1N)C2 (stereo not given in full)	none (no result: ALDH1A1 block, HPGD block)
COC(=O)[C@]1(C)CC[C@@]2(C)CC[C@@]3(C)C4=CCc5c(cc(O)c(O)c5C)[C@]4(C)CC[C@@]3(C)C2C1 (stereo not given in full)	HPGD block 28µM (no result: IMPase inh)
Nc1ncnc2c1ncn2[C@@H]1O[C@H](COP(=O)(O)CP(=O)(O)OP(=O)(O)O)[C@H](O)[C@H]1O	none (no result: IMPase inh)
Cc1ccccc1C(=O)NNC(=S)NC(=O)COc1ccccc1	ALDH1A1 block 7.1µM, HPGD block 25µM
CC(=O)OC1CC(OC(C)=O)[C@]2(C)C(CC(OC(C)=O)[C@]3(C)C2CC[C@@]2(C)C(c4ccoc4)C(=O)C4O[C@]432)C1(C)C (stereo not given in full)	none (no result: IMPase inh)
CN1CC[C@@]2(C)c3cc(O)ccc3N(C)C12 (stereo not given in full)	ALDH1A1 block inconclusive (no result: IMPase inh)
O=[N+]([O-])c1ccccc1CCl	ALDH1A1 block 13µM (no result: IMPase inh)
COc1cccc(N2CCN(Cc3ccc(Cl)cc3)CC2)c1	ALDH1A1 block 10µM
Nc1nc(=S)c2ncn(C3OC(CO)C(O)C3O)c2[nH]1 (stereo not given)	ALDH1A1 block 7.9µM (no result: HPGD block, IMPase inh)
CC(C)[C@]1(O)[C@@H](OC(=O)c2ccc[nH]2)[C@@]2(O)[C@@]3(C)C[C@]4(O)O[C@@]5([C@H](O)[C@@H](C)CC[C@]35O)[C@@]2(O)C41C	none (no result: IMPase inh)
Cc1ccc(N2C(=O)NC(=O)/C(=C\c3cc(C)n(-c4sc5c(c4C#N)CCCC5)c3C)C2=O)cc1	ALDH1A1 block 0.79µM, HPGD block 10µM
CCCN1CCCC(c2cccc(O)c2)C1 (stereo not given)	none (no result: IMPase inh)
Fc1ccc2c(c1)nnn2C1CCN(Cc2nnnn2C2CCCCC2)CC1	ALDH1A1 block 13µM
COc1ccc2c(c1)C13CCCCC1C(C2)N(C)CC3 (stereo not given)	none (no result: IMPase inh)
COc1ccc(C(=O)O[C@H]2CC[C@@]3(C)C4CCC5[C@]6(O)C[C@H](O)[C@@]7(O)C(CN8C[C@@H](C)CC[C@H]8[C@@]7(C)O)[C@]6(O)C[C@@]53O[C@@]42O)cc1OC (stereo not given in full)	none (no result: HPGD block, IMPase inh)
Oc1ccc(/C=N/NP(=S)(c2ccccc2)c2ccccc2)c(O)c1O	ALDH1A1 block 11µM, HPGD block 22µM
NCC#Cc1ccccc1	none
CCN(CC)CCSc1nc2ccccc2c(=O)n1-c1ccc(Cl)cc1	none (no result: ALDH1A1 block, HPGD block)
CC(=O)Nc1c2sscc-2n(C)c1=O	none (no result: IMPase inh)
COc1cccc(N2CCN(Cc3cccc(Cl)c3)CC2)c1	none
CC1CCN(CC(=O)c2ccccc2Cl)CC1	ALDH1A1 block inconclusive
CCN(CC)CCN=Cc1c(O)n(CCC2=CCCCC2)c(=O)[nH]c1=O	ALDH1A1 block inconclusive
C=C1C2CC[C@@]3(C)C(c4ccoc4)OC(=O)C[C@@]13OC1CC(=O)C(C)(C)C(C(OC(C)=O)C(=O)OC)[C@@]12C (stereo not given in full)	none (no result: IMPase inh)
CC(C)[C@@]1(NC(=O)[C@@H]2C[C@@H]3c4cccc5[nH]cc(c45)C[C@H]3N(C)C2)O[C@@]2(O)C3CCCN3C(=O)[C@H](Cc3ccccc3)N2C1=O (stereo not given in full)	none (no result: IMPase inh)
CCN1C(=O)C(=C/C=C/c2ccco2)C(=O)N(CC)C1=S	ALDH1A1 block 1.3µM, HPGD block 11µM
O=C1C=CC(=O)c2c(O)cccc21	ALDH1A1 block 13µM, HPGD block 14µM (no result: IMPase inh)
CN(C)[C@@H]1C(=O)C(C(N)=O)=C(O)[C@]2(O)C(=O)C3=C(O)c4c(O)cccc4[C@](C)(O)[C@H]3C[C@@H]12	none (no result: IMPase inh)

High-throughput results (PubChem)
